The source made the active and inactive calls. How the calls were made is not given here.

In the experiment the target is Pantothenate synthetase (Mycobacterium tuberculosis (strain ATCC 25618 / H37Rv)) (UniProt P9WIL5). The experiment in a line: Coupled enzyme confirmation of inhibitors against recombinant Mtb PanC (AID 375).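 Further: 0% = full reaction with vehicle and 100% = no enzyme background.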 The settings on record: coupled enzyme assay; at 10 µM, active compounds read high.
Pantothenate synthetase (Mycobacterium tuberculosis (strain ATCC 25618 / H37Rv)), sequence (P9WIL5 whole entry, looked up): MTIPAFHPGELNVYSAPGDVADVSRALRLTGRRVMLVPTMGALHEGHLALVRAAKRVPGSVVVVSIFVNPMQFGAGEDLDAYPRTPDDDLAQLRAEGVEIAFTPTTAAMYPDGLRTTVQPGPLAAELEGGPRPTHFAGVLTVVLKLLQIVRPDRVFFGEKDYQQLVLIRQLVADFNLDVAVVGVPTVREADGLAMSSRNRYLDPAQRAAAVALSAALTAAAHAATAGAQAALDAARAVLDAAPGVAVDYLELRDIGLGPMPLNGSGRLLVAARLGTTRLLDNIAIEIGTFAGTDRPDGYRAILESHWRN
As usually defined, the inhibition is the share of the control response that was lost under treatment. Take `O=S(=O)(NCc1ccc(Cl)cc1)c1cnc[nH]1`: the inhibition was 0% (inactive). Consider `COc1cc(-c2nc(S(=O)(=O)c3ccccc3)c(N3CCOCC3)o2)cc(OC)c1OC`, for which the inhibition was 8% (inactive). To `Cc1ccc(-c2csc3ncn(-n4c(C)ccc4C)c(=O)c23)o1` belongs 0% (inactive). To `CCC(=O)c1ccc(OCC(=O)N2CCc3cc(OC)c(OC)cc3C2)cc1` belongs 0% (inactive); to `CCOC(=O)CCCn1nc(C)n2c(cc3sccc32)c1=O`, 5% (inactive); to `CCOC(=O)N1CCN(C(=O)c2cccn3c(=O)c4sccc4nc23)CC1`, 0% (inactive). As to `CCOC(=O)C1=C(CC)Nc2ccccc2N=C1NC(=O)Nc1ccccc1OC`, the inhibition was 2% (inactive). `O=S(=O)(Cc1ccccc1)N1CCCCCC1`: the inhibition was 0% (inactive). Regarding `Cc1cccc2c1nc(-c1ccccc1)n1cnnc21`, the inhibition was 0% (inactive). Take `CC(C)Cn1c(N)c(C(=O)NCCN2CCOCC2)c2nc3ccccc3nc21`: the inhibition is 0% (inactive). For the molecule `O=C(Nc1ccc(Cl)cc1)C1CC=CCC1C(=O)OCC(F)(F)C(F)F` (stereo not given), the inhibition was 0% (inactive). Regarding `Cc1ccc2cc(C(c3nnnn3CC3CCCO3)N3CCCC4(CCCCC4)C3)c(=O)[nH]c2c1` (stereo not given), the inhibition is 0% (inactive).

As for `O=C1NC(c2cccnc2)C(C(=O)c2cccs2)C(O)(C(F)(F)F)N1` (stereo not given), the inhibition is 6% (inactive).

`CCOC(=O)N1CCC(O)(c2cc(C)c(C)cc2C)CC1`: the inhibition is 3% (inactive). For the molecule `Cc1c(C(=O)NCc2ccccn2)oc2ccccc12`, the inhibition was 0% (inactive). As to `O=C(c1ccc2c(c1)OCCO2)C1CCN(C(=O)c2ccc(F)cc2)CC1`, the inhibition is 0% (inactive). In the case of `CCCCOC(=O)CSc1nc2c(cc1C#N)C(=O)CC(C)(C)C2`, the inhibition was 0% (inactive). `CCOC(=O)CSc1nc(N)c2c3c(sc2n1)CCCC3`: the inhibition is 0% (inactive). On to `COCCN1C(=O)C(=O)/C(=C(/O)c2cccc(OC)c2)C1c1ccncc1` (stereo not given), for which the inhibition was 1% (inactive). On to `O=c1c2c3c(sc2n2cnnc2n1CCc1ccccc1)CCCC3`, for which the inhibition was 5% (inactive). `CCSc1ncc(C#N)c(=O)[nH]1`: the inhibition was 0% (inactive).

As for `O=C(COC(=O)C1CC1)c1c[nH]c2ccccc12`, the inhibition is 1% (inactive).

Turning to `O=C(CCSc1ccccc1)Nc1ccc(S(=O)(=O)N2CCOCC2)cc1`, the inhibition was 7% (inactive). As for `CCN1CCN(C(=O)c2oc(=O)c3ccccc3c2-c2ccc(C)cc2)CC1`, the figure is 0% (inactive); as for `CN1CCN(C(c2cccc(C(F)(F)F)c2)c2nnnn2C(C)(C)C)CC1` (stereo not given), 1% (inactive); as for `Cc1cc(OCC(=O)NCCO)cc(C)c1Cl`, 3% (inactive). Turning to `COc1ccc2nc(N3CCC(C)CC3)c(C#N)cc2c1`, the inhibition is 7% (inactive). `O=C(O)c1oc2ccccc2c1-n1cccc1`: the inhibition was 6% (inactive).

Turning to `O=C(NC(=O)c1ccc(Cl)cc1)Nc1cc(N2CCCCC2)ncn1`, the inhibition was 0% (inactive). Regarding `O=C(Nc1ccccc1C(=O)N1CCCCCC1)c1cccc(S(=O)(=O)N2CCOCC2)c1`, the inhibition was 5% (inactive). As to `COc1ccccc1-n1cnnc1SCC(=O)c1ccc[nH]1`, the inhibition is 3% (inactive).

With `CCC(=O)N[C@@H]1CC(C(C)(C)NC(=O)CC)CC=C1C` (stereo not given in full), the inhibition is 6% (inactive). As to `Cc1c(-n2c(CN3C(=O)c4ccccc4C3=O)nc3ccccc3c2=O)c(=O)n(-c2ccccc2)n1C`, the inhibition is 0% (inactive).

`O=C(COc1ccc(F)cc1Br)N1CCc2ccccc21`: the inhibition was 10% (inactive). As for `COc1ccccc1N1CCN(C(CNS(=O)(=O)c2cc(F)ccc2F)c2cccnc2)CC1` (stereo not given), the inhibition is 0% (inactive). Turning to `O=C(C1CCN(S(=O)(=O)N2CCC3(CC2)OCCO3)CC1)N1CCOCC1`, the inhibition was 0% (inactive).

Regarding `Cc1csc(OCc2ccc(C#N)cc2)n1`, the inhibition was 0% (inactive).

For the molecule `CN1C(=S)SC(C)(NO)C1(C)C` (stereo not given), the inhibition is 0% (inactive).

With `Cc1cc(NS(=O)(=O)c2ccc(NC(=O)Nc3ccc4c(c3)OCO4)cc2)no1`, the inhibition is 0% (inactive).

Turning to `Cc1ccc(-n2nnnc2SCC(=O)N2CCc3ccccc3C2)cc1`, the inhibition is 4% (inactive).
